The record followed here is ChEMBL document CHEMBL1961873, “Compounds: GSK PKIS; Assays: Nanosyn kinase panel” (2012).

Assay [1] deals with T1, Inhibitor of nuclear factor kappa-B kinase subunit epsilon (Homo sapiens) (UniProt Q14164).
T1 sequence (whole entry): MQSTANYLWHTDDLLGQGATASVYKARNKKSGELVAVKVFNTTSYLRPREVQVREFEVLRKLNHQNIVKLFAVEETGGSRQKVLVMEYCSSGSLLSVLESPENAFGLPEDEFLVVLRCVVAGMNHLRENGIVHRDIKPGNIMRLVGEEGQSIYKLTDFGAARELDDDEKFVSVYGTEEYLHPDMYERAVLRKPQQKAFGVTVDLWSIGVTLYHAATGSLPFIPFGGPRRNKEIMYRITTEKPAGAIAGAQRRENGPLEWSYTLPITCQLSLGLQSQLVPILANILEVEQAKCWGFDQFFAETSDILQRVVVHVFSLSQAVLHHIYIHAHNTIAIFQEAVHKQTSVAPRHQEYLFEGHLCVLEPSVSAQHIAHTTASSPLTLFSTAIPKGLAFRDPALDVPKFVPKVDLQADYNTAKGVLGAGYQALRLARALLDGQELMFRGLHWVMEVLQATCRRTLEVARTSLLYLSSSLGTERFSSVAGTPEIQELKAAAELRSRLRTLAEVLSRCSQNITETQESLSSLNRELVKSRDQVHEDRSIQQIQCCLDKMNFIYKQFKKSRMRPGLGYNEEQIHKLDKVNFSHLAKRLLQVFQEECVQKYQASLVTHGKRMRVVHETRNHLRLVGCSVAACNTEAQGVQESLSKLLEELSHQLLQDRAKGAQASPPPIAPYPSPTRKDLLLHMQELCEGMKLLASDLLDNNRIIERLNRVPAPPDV
The following applies: at 1 µM.

The target of assay [2] is T2, Serine/threonine-protein kinase Nek1 (Homo sapiens) (UniProt Q96PY6).
T2 sequence (whole entry): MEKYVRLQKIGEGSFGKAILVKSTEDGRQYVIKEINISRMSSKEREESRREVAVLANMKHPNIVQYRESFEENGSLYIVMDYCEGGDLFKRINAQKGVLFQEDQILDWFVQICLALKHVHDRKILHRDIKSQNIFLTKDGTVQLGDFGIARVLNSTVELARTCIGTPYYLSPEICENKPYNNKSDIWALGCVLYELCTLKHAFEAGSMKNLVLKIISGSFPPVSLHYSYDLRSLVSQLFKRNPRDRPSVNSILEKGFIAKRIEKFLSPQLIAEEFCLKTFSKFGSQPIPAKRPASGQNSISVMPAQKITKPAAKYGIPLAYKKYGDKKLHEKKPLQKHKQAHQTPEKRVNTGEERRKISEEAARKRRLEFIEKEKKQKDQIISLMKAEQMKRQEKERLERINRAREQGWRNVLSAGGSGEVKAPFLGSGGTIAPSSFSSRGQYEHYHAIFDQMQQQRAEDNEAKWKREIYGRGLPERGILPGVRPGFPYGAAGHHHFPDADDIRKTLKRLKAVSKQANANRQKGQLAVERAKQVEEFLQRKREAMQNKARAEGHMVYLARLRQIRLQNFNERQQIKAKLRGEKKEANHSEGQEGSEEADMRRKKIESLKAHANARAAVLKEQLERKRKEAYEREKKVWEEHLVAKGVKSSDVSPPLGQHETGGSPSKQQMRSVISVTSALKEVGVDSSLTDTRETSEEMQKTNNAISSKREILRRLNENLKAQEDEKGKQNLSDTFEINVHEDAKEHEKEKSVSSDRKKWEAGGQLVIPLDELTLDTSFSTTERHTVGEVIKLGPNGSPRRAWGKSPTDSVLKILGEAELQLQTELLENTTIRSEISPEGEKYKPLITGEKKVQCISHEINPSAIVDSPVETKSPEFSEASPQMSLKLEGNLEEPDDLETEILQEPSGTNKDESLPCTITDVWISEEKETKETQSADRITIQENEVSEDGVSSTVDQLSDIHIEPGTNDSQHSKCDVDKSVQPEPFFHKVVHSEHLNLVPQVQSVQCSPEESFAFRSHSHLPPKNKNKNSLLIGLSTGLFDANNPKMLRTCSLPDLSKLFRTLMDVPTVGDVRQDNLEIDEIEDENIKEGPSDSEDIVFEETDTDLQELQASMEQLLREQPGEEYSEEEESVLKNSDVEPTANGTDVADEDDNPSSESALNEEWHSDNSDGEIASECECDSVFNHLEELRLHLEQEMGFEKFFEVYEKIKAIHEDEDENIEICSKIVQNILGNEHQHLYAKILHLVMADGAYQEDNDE
The following applies: at 0.1 µM.

Assay [3] concerns the target T2, Serine/threonine-protein kinase Nek1 (Homo sapiens). The following applies: at 1 µM.
Assay [4] has as its target T3, Serine/threonine-protein kinase Nek2 (Homo sapiens) (UniProt P51955).
T3 sequence (whole entry): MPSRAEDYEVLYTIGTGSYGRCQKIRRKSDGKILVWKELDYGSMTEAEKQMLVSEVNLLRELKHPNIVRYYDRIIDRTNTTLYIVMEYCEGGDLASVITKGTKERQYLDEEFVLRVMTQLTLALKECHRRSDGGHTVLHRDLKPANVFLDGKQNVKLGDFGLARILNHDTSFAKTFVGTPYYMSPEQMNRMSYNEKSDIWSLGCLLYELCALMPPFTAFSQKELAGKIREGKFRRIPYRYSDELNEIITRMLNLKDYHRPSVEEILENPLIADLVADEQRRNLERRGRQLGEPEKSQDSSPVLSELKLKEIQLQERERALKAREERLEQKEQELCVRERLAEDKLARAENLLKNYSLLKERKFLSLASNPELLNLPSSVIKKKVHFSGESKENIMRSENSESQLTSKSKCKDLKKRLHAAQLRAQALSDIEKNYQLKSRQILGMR
The following applies: at 0.1 µM.

The target in assay [5] is T3, Serine/threonine-protein kinase Nek2 (Homo sapiens). The following applies: at 1 µM.
The target of assay [6] is Serine/threonine-protein kinase Nek6 (Homo sapiens) (UniProt Q9HC98). The following applies: at 0.1 µM.
Chain of Serine/threonine-protein kinase Nek6 (Homo sapiens) (Q9HC98 whole entry): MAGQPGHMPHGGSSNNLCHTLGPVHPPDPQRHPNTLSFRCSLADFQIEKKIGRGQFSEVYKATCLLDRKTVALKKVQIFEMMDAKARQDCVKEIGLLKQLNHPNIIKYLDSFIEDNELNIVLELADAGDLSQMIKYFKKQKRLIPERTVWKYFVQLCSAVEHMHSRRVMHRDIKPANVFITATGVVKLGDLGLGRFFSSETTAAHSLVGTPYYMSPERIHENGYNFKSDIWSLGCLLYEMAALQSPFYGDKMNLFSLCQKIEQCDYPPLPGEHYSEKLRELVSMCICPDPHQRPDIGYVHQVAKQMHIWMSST
Assay [7] has the same target. The following applies: at 1 µM.
Assay [8] deals with Serine/threonine-protein kinase Nek7 (Homo sapiens) (UniProt Q8TDX7). The following applies: at 0.1 µM.
Chain of Serine/threonine-protein kinase Nek7 (Homo sapiens) (Q8TDX7 whole entry, looked up): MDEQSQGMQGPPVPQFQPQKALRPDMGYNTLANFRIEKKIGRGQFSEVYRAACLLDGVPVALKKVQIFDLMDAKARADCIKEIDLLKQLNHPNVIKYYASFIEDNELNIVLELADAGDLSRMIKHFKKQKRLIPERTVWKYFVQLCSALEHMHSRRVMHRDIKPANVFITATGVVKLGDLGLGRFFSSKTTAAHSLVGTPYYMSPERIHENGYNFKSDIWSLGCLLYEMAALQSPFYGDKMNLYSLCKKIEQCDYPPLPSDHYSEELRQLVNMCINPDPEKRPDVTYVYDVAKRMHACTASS
Assay [9] has the same target. The following applies: at 1 µM.
Assay [10] addresses T4, Serine/threonine-protein kinase Nek9 (Homo sapiens) (UniProt Q8TD19).
T4 sequence (whole entry): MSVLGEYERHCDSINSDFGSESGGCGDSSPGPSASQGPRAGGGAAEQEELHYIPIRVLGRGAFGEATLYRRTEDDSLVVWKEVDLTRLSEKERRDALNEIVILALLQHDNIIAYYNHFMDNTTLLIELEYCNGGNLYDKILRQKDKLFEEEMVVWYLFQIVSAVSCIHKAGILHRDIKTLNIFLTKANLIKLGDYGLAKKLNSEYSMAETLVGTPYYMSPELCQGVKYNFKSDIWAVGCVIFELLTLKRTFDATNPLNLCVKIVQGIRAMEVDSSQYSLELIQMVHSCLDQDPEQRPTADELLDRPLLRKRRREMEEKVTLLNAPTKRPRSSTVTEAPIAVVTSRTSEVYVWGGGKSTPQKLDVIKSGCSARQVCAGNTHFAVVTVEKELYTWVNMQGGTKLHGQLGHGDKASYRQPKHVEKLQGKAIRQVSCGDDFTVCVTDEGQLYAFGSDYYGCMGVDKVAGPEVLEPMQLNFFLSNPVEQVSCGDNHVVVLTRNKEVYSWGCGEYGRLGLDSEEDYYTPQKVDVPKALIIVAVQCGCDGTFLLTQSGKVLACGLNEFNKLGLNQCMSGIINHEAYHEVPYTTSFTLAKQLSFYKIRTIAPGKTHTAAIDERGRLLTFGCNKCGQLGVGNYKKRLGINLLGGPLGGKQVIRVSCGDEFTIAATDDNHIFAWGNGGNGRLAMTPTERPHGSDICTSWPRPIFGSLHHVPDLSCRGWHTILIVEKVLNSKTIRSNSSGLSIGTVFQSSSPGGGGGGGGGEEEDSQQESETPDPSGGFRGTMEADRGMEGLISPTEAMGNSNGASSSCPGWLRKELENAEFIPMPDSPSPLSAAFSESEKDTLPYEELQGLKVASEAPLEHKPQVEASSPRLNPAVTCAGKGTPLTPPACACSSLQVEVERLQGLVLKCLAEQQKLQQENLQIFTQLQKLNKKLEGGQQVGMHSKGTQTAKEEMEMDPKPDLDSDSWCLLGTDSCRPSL
The following applies: at 0.1 µM.

One may read the inhibition as the relative decrease from the control value, in per cent. For the compound `CCn1c(-c2nonc2N)nc2cncc(C(=O)N3CCNCC3)c21`, the inhibition was determined as 7.71% in [1]; 4.64% in assay [2]; 3.76% in assay [3]; 3.46% in [4]; 5.88% in [5]; 1.92% in assay [6]. The inhibition in assay [7] was 3.67%; in assay [8], 2.41%; in assay [9], 10.8%; in assay [10], 6%.

With `COc1ccc(-c2ccncc2)cc1C(N)=O`, the inhibition in [1] is 6.43%; in assay [2], 3.59%; in assay [3], 6.47%; in assay [4], 5.42%; in [5], 6.48%; in assay [6], -0.26%. The inhibition in assay [7] came out at 1.43%; in assay [8], 3.68%; in assay [9], 8.72%; in assay [10], 4.72%.

For `Nc1ncnc2occ(-c3ccc(NC(=O)Nc4cc(C(F)(F)F)cc(C(F)(F)F)c4)cc3)c12`, the inhibition is 5.33% in [1]; 1.24% in assay [2]; 6.51% in assay [3]; 3.72% in assay [4]; 15.5% in assay [5]; -0.98% in assay [6]. The inhibition in [7] is 0.99%; in [8] it was 2.34%; in assay [9], 0.46%; in assay [10] it was 5.43%.

Take `COc1cc2ncn(-c3cc(OCc4ccccc4Cl)c(C(N)=O)s3)c2cc1OC`: the inhibition in assay [1] came out at 2.71%; in assay [2] it was 3.45%; in assay [3], 15.5%; in [4], 3.49%; in assay [5], 37.3%; in [6] it was 1.95%. For the same compound, the inhibition was -3.5% in assay [7], 4.31% in [8], 1.21% in assay [9] and 9.22% in assay [10].

For `[O-][S+]1CCN(Cc2ccc(-c3ccc4ncnc(Nc5ccc(OCc6ccccc6)c(F)c5)c4c3)o2)CC1`, the inhibition in assay [1] worked out at 1.45%; in [2], 1.95%; in [3], 2.41%; in assay [4], 3.45%; in [5], 3.23%; in assay [6], 1.87%. Moreover, the inhibition is -0.69% in assay [7], 2.33% in [8], 2.07% in assay [9] and 5.9% in [10].

On to `COc1ccc(-c2nn3ncccc3c2-c2ccnc(Nc3ccc(Cl)c(C(F)(F)F)c3)n2)cc1`, for which the inhibition in [1] turned out to be 5.7%; in assay [2], 1.43%; in assay [3], 2.51%; in assay [4], 2.35%; in assay [5], 1.82%; in [6] it was 3.06%. The inhibition was determined as 2.55% in [7], 3.34% in [8], 3.28% in assay [9] and 6.79% in [10].

As for `NCc1ccc(-c2nc(-c3ccc(Cl)c(O)c3)c(-c3ccncc3)[nH]2)cc1`, the inhibition is -0.03% in assay [1]; 0.3% in assay [2]; 1.09% in assay [3]; -2.48% in assay [4]; 0.73% in assay [5]; -0.93% in [6]. In addition, the inhibition in assay [7] was -1.57%; in assay [8], 1.75%; in assay [9], 1.7%; in assay [10], 7.64%.

Consider `COc1cc2c(cc1Nc1nc(N3CCc4ccccc43)c3cc[nH]c3n1)N(C(=O)CN(C)C)CC2`, for which the inhibition in [1] is -0.46%; in [2], 1.31%; in assay [3], 1%; in [4], 2.74%; in assay [5], 3.53%; in assay [6] it was 0.8%. Also, the inhibition in assay [7] is -0.68%; in assay [8], 3.4%; in assay [9] it was 3.29%; in [10] it was 4.32%.
